Assay outcomes as filed in PubChem.
Only some compounds are listed: those with a hit (about 6.2% of all), similar ones and a draw of the others.
Lassa entry inh = blocks Lassa virus binding to or entry into cells; Potency, µM (highest dose often 37.9 µM), without a hit: at the top dose activity change, negative = inhibition, usual class: inhibitors; Lassa virus pseudotype entry inhibition, cell reporter; 1.2% of 300,000 active; calls by dose curve; tested in HEK293 cells; note: potency is the fitted concentration of half-maximal effect; nearly all actives have a fitted effect of over 50% in size
MARV entry inh = blocks Marburg virus binding to or entry into cells; Potency, µM (top dose mostly 37.8 µM), without a hit: at the top dose activity change, negative = inhibition, hits mostly inhibitors; Marburg virus pseudotyped entry inhibition, cell reporter; 1.8% of 300,000 active; calls by dose curve; tested in HEK293 cells; note: potency is the fitted concentration of half-maximal effect
HCMV antiviral = blocks human cytomegalovirus replication; 4.5% of 410,000 active; HFF cells, HCMV-luciferase reporter, 72 h; stronger effect = lower value; activity change, negative = inhibition, % at 57.5 µM; AID 1259415; in the data active = activity change below about -60%; inconclusive = no clear call, values can overlap the other calls; inactive = above about -39%
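Two compound doses tested in HFFs infected with HCMV-luciferase, MOI 1 PFU/cell, 72 h at 37C. Lysate luminescence read with OneGlo; data normalized against buffer-only and 10uM Salinomycin inhibitor controls.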
FMDV antiviral = blocks foot and mouth disease virus | Potency, µM (top dose mostly 57.9 µM), for inactives: at the top dose activity change, negative = inhibition, actives largely listed as inhibitors | FMDV antiviral cell-based qHTS | AID 1159524 | 1.2% of 410,000 active; calls by dose curve; tested in HEK293T cells; note: read-out not given here; potency is the fitted concentration of half-maximal effect; nearly all actives have a fitted effect of over 45% in size
* = called active by the depositor; [ ] = another dose, or the depositor's remark. % is set by controls: 0 for no effect and ±100 for the full control effect.

Screening CC(=O)Nc1cccc(-c2ccnc3c2CC(C(=O)NCCc2ccccc2)O3)c1 (configuration not stated) returned HCMV antiviral -86.1* and FMDV antiviral inconclusive.
For Cc1c(C#N)c(NC(=O)CCl)n(Cc2ccc(F)cc2)c1C the results were HCMV antiviral -67.7* and FMDV antiviral 12.6µM*.
`COc1ccc2[nH]c(-c3ccccc3)cc2c1` gave Lassa entry inh -26.6%, MARV entry inh 8.91µM*, HCMV antiviral -36.1 and FMDV antiviral 19.1%.
Screening Fc1ccc(NC(=S)Nc2ccc3nccnc3c2)cc1 returned HCMV antiviral -28.6 and FMDV antiviral 41.1%.
For Cc1c(C#N)c(NC(=O)CCl)n(Cc2cccs2)c1C the results were HCMV antiviral -92.6* and FMDV antiviral 20µM*.
CCOc1ccc(-n2c(=O)c3c(C)c(C)sc3n(Cc3cc(=O)n4cc(Cl)ccc4n3)c2=O)cc1 was read as Lassa entry inh 29.0%[46.1 µM], MARV entry inh 5.7%[46.1 µM], HCMV antiviral -8.4 and FMDV antiviral 15.7%.
COc1ccc(-c2[nH]c(-c3ccccc3)nc2SCC(=O)Nc2ccc3c(c2)OCCO3)cc1 was read as Lassa entry inh inconclusive, MARV entry inh inconclusive, HCMV antiviral inconclusive and FMDV antiviral -10.1%.
For Cc1ccc(C(=O)Nc2ccc(C(=O)OCc3cc(=O)n4ccsc4n3)cc2)cc1 the results were Lassa entry inh 18.3%[46.1 µM], HCMV antiviral 20.1 and FMDV antiviral 7.4%.
Screening OC(c1ccc(F)cc1)c1nc(-c2ccccc2)cs1 (configuration not stated) returned HCMV antiviral 47.9 and FMDV antiviral 47.7%.
For Cc1ccccc1CNC(=O)c1ccc2sc([C@H]3C[C@H](O)[C@@H](CO)O3)nc2c1 the results were HCMV antiviral 67.6 and FMDV antiviral 14.9%.
`CC(C)(CO)NC(=O)c1cnn(-c2nccc(-c3ccc4c(c3)OCO4)n2)c1C1CC1` gave FMDV antiviral 29.3%.
CCCCc1nn2c(=O)cc(COC(=O)c3ccccc3C)nc2s1 was read as Lassa entry inh inconclusive, HCMV antiviral 13.5 and FMDV antiviral 19.4%.
CCOc1ccc(NC(=O)CCc2c(C)nc3c(c(C)nn3-c3ccccc3)c2C)cc1 was read as Lassa entry inh inconclusive, MARV entry inh -12.5%[46.1 µM], HCMV antiviral 12.4 and FMDV antiviral -3.5%.
`Cc1ccc(-n2nc3c(N4CCC(C(=O)NCc5ccccc5Cl)CC4)nnc(C)c3c2C)cc1` gave Lassa entry inh -14.9%[46.1 µM], HCMV antiviral -27.8 and FMDV antiviral inconclusive.
Nc1[nH]c(C(=O)c2ccccc2)c(-c2ccccc2Br)c1C(=O)NCc1ccc(-c2ccccc2)cc1 was read as HCMV antiviral -27.7 and FMDV antiviral -6.3%.
Screening CNc1cccnc1C=NNC(N)=S returned Lassa entry inh 0.631µM*, MARV entry inh 1.26µM*, HCMV antiviral -98.7* and FMDV antiviral 1.7%.
CCn1c(=O)cc(SCC(=O)NCc2ccc(C)cc2)c2ccccc21 was read as Lassa entry inh -13.8%[46.1 µM], MARV entry inh -2.3%[46.1 µM], HCMV antiviral 8.8 and FMDV antiviral -1.7%.
CCN(CC(=O)NCc1cccs1)C(=O)CCOc1ccccc1C was read as Lassa entry inh -6.3%, MARV entry inh 0.5%, HCMV antiviral -96.6* and FMDV antiviral -20.1%.
Screening Cc1cccc(N=Nc2ccc(O)c3ncccc23)c1 returned Lassa entry inh inconclusive, MARV entry inh 4.47µM*, HCMV antiviral -102.2* and FMDV antiviral 5.8%.
For CCCCOc1ccc(Br)cc1CSC(=N)N the results were Lassa entry inh inconclusive, MARV entry inh inconclusive, HCMV antiviral -98.4* and FMDV antiviral 12.6µM*.
Cc1oc2c(c1C(=O)NCc1cccnc1)C(=O)c1ccccc1C2=O was read as FMDV antiviral 3.16µM*.
`COc1ccc(-c2cn(Cc3ccc(C(=O)c4ccccc4)cc3)nn2)cc1` gave HCMV antiviral -82.3* and FMDV antiviral 10.0%.
`COc1ccc(OC)c(NC(=O)CSc2nnc3ccc4ccccc4n23)c1` gave Lassa entry inh -1.8%[46.1 µM], MARV entry inh inconclusive, HCMV antiviral -14.6 and FMDV antiviral -15.2%.
